Bioassay records as filed in PubChem.
RORgamma inh: inhibitors of mouse ROR gamma transcriptional activity. Drosophila S2 Gal4-RORgamma UAS-luciferase reporter, 20 h. AID 2551. 310,000 compounds, 5.4% hits. P51450. Potency, µM (titrated, usually from 53.6 µM), without a hit: at the highest dose activity change, negative = inhibition, hits mostly inhibitors; further: on the % scale 0 is the no-effect control and ±100 the full control effect; nearly all actives have a fitted effect of over 60% in size
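ROR gamma transcriptional activity was tracked as Gal4-UAS luciferase output in stably transfected Drosophila Schneider cells, with compound added 1 hr before 700 uM copper sulfate induction and a 20 hr ambient-temperature incubation.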
HEK293 tox: cytotoxicity counter-screen for GLP-1 receptor inverse agonists; HEK293 cAMP-luciferase reporter cells, luminescence, 24 h; Potency, µM (series often up to 38.3 µM), inactives show at the top dose activity change, negative = inhibition, most hits filed as inhibitors; 410,000 compounds, 0.13% hits;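 further: loss of luciferase light is scored as toxicity; on the % scale 0 is the no-effect control and ±100 the full control effect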
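Seeding density was 200 cells/uL; after overnight-length (12 h) culture, 23 nL compounds went on for 24 h at 37 °C. Readout used a luciferase detection reagent, luminescence taken after 12 min at room temperature.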
Gal4-VP16 FLuc: Gal4-VP16 reporter inhibition counter-screen | Drosophila S2 Gal4-VP16 UAS-luciferase, luminescence, 20 h | Potency, µM (highest dose often 53.6 µM), for inactives: at the highest dose activity, negative = inhibition, actives largely listed as inhibitors | 310,000 compounds, 3.5% hits;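 further: Gal4-VP16 expression switched on by copper sulfate through the metallothionein promoter; on the % scale 0 is the no-effect control and ±100 the full control effect; nearly all actives have a fitted effect of over 50% in size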
GLP-1R agonist: GLP-1 receptor (human) agonism; P43220; HEK293 GLP-1R CRE-luciferase, luminescence, 4-6 h; cells express a hypersensitive GLP-1R form; Potency, µM (series often up to 45.6 µM), for the others: at the top dose activation, hits mostly activators; AID 624172; 380,000 compounds, 0.007% hits; further: % of control where 0% means no effect
Target sequence (P43220 whole entry, looked up): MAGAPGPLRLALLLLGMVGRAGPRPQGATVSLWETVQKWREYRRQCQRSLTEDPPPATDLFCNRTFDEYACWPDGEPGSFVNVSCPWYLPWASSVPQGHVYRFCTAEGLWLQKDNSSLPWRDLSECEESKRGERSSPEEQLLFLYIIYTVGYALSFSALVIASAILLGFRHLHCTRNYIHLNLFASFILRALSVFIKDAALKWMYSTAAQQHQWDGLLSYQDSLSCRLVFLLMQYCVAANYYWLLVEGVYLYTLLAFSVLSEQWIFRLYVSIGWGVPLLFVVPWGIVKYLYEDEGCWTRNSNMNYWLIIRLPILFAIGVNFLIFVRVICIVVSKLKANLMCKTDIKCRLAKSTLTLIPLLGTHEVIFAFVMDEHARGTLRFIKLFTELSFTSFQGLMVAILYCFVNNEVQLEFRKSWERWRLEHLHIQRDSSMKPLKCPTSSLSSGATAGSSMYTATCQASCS
GLP-1R inv ag: acts as inverse agonist at human GLP-1 receptor; P43220; HEK293 GLP-1R CRE-luciferase, luminescence, 24 h; GLP-1R form is constitutively active; Potency, µM (highest dose often 38.3 µM), for the others: top-dose activity change, negative = inhibition, most hits filed as inhibitors; 410,000 compounds, 1.6% hits; AID 624417; further: on the % scale 0 is the no-effect control and ±100 the full control effect; nearly all actives have a fitted effect of over 55% in size
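qHTS in 1536-well format: reporter HEK293 cells expressing constitutive GLP-1R activity in DMEM + 10% Nu serum, 24 hr with compounds at 37 deg C, luminescence read after 12 min with detection reagent.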
Starred values were filed as active, the others as inactive; u = inconclusive; x = no result shown; [ ] = another dose, or the depositor's remark. Most compounds without a hit are left out; they make up all but 5.9% or so of the library. The call rests on the fitted dose curve; in most records, active means well fitted curve in the direction sought with a large enough effect; inconclusive means small, poorly fitted or top-dose-only effect, or another doubt; inactive means no such curve, though single readings can be large; an effect the other way counts as inactive or inconclusive. Potency means the concentration at half of the fitted maximal effect.

SMILES	RORgamma inh	HEK293 tox	Gal4-VP16 FLuc	GLP-1R agonist	GLP-1R inv ag
COc1ccccc1NC(=S)N/N=C/c1ccc(O)cc1	4µM*	-9%	7.1µM*	7%	u
CCN(CC)S(=O)(=O)c1ccc2c(c1)N(CC(=O)N1CCN(c3cc(Cl)ccc3C)CC1)C(=O)CO2	x	-8%	x	x	-1%
COc1ccc(CN(C)C(=O)c2cc(-c3ccccc3)nc3ccc(C)cc23)c(OC)c1	x	u	x	0%	5.6µM*
O=c1c(-c2cccs2)nc2cnc(N3CCOCC3)nc2n1Cc1cccs1	15%	x	2%	x	x
O=C(N/N=C1\CC2CC=CC12)c1ccc(COc2ccccc2)cc1 (centres undefined)	5µM*	0%	5µM*	3%	7%
Cc1ccc(C)c(Nc2nn3c(=O)c4ccc(C(=O)NCc5ccccc5)cc4nc3s2)c1	x	-15%	x	-1%	u
CCNC(=S)NCc1ccco1	-15%	-8%	-3%	-4%	9%
O=C(CN1C(=O)COc2ccc(S(=O)(=O)NC3CCCC3)cc21)NCc1ccc(Cl)cc1	x	-6%	x	x	-29%
Cc1ccc(CN(Cc2ccco2)C(=O)COc2c(C)cc(C)cc2C)cc1	x	3%	x	x	2.8µM*
Cc1nc(-c2ccc(Cl)cc2)oc1COC(C)(C)C(=O)O	3%	x	5%	0%	x
Clc1ccc(COn2c(-c3ccc(Cl)cc3)nc3ccccc32)cc1	11µM*	-12%	21%	0%	0%
COc1ccc2nc(NC(=O)CSC3=NCCS3)sc2c1	u	u	-22%	2%	u
CC(NC(=O)C1CCN(S(=O)(=O)c2ccc(F)cc2)CC1)c1ccccc1 (centres undefined)	x	-1%	x	x	-7%
Cc1ccc(-c2nnc(Nc3cccc(C(F)(F)F)c3)c3ccccc23)cc1S(=O)(=O)N1CCOCC1	x	11%	x	x	u
O=C(Cn1c(=O)n(Cc2nc(-c3ccccc3)no2)c(=O)c2cc3c(cc21)OCO3)Nc1cccc(C(F)(F)F)c1	x	3%	x	x	10%
COc1cc(/C=N/Nc2ccccn2)cc(OC)c1O	u	2%	u	20%	15%
CC(C)OC(=S)N/C(=N\S(=O)(=O)c1ccccc1)c1ccccc1	0.45µM*	-18%	22%[0.365 µM]	1%	-6%
O=C(Nc1cccc(-c2nc3cccnc3s2)c1)c1cccc(Br)c1	x	-5%	x	x	7%
CCn1cc(/C=C(\NC(=O)c2ccccc2Cl)C(=O)NCCCn2ccnc2)c2ccccc21	x	0%	x	-1%	u
CCOC(=O)C1CCN(C(=O)c2nn(-c3ccc(C)cc3)c(=O)c3c2c2ccccc2n3C)CC1	x	-1%	x	x	-4%
Clc1ccc(CN2CCC(CNc3ncnc4onc(-c5ccc(Cl)cc5)c34)CC2)cc1	x	-20%	x	-3%	u
Cc1cccc(C)c1NC(=S)NC(=O)c1ccc(Br)o1	3.2µM*	u	u	-2%	u
CN1[C@@H]2CC[C@H]1CC(OC(c1ccccc1)c1ccccc1)C2 (some centres undefined)	-9%[10 µM]	x	0%	6%	x
Cc1ccccc1CNC(=O)c1c(C)oc2c1C1=NCCN1C=N2	x	-1%	x	x	12%
Cc1nc2cnc(Oc3ccccc3)nc2n(Cc2cccs2)c1=O	12%	x	-2%	x	x
SMILES	RORgamma inh	HEK293 tox	Gal4-VP16 FLuc	GLP-1R agonist	GLP-1R inv ag
C/C(=N\NC(=O)c1cccc(F)c1)c1ccc(Br)s1	0.79µM*	-31%	1.3µM*	6%	0%
COc1cc(NC(=S)N2CCN(c3ccccn3)CC2)cc(OC)c1OC	-1%	3%	1%	-2%	-14%
CC(C)=CCC/C(C)=C/C=C/C1=CC2(C)CC1(C)C(/C=C(\C)CCC=C(C)C)CC2=O (centres undefined)	-2%[10 µM]	x	-5%[10 µM]	x	x
CC[C@H](C)[C@H](NC(=O)[C@@H](NC(=O)[C@@H](NC(=O)[C@H](CCC(=O)O)NC(=O)[C@H](CCC(=O)O)NC(=O)[C@H](CCC(=O)O)NC(=O)[C@H](C)NC(=O)[C@@H](N)CC(C)C)C(C)C)C(C)C)C(=O)N[C@@H](CCCNC(=N)N)C(=O)N[C@@H](CO)C(=O)N[C@@H](C)C(=O)N[C@@H](CC(N)=O)C(=O)N[C@@H](Cc1ccccc1)C(=O)N[C@H](C(=O)N[C@@H](CC(=O)O)C(=O)N[C@@H](CC(N)=O)C(=O)O)[C@@H](C)O	-11%	x	0%	x	x
CC(Sc1nnc(CN2CCCC2)n1Cc1ccccc1)C(=O)Nc1ccc(F)c(F)c1F (centres undefined)	x	-10%	x	6%	5µM*
O=C1N/C(=N/N=C/c2ccccc2O)SC1Cc1ccc(F)cc1 (centres undefined)	2.8µM*	u	8.9µM*	12%	u
CCOc1ccc(N/C=C/C(=O)c2ccccc2)c([N+](=O)[O-])c1	7.1µM*	-5%	7.1µM*	-4%	u
CN1CCN(C2=C(NS(=O)(=O)c3ccccc3)C(=O)c3ccccc3C2=O)CC1	11µM*	-26%	13µM*	-2%	-8%
Cc1cc(C(=O)N/N=C\c2ccc(COc3ccc([N+](=O)[O-])cc3)o2)ccc1[N+](=O)[O-]	11µM*	-20%	u	-7%	5%
O=C1/C(=C/c2cccnc2)SC(=S)N1c1ccc(O)cc1	0%	u	0%	-7%	u
Cc1noc(C)c1CSc1ncnc2sc(C)c(C)c12	7%	-6%	-4%	1%	33%
CCOc1ccc(NC(=O)CC2S/C(=N/N=C3CCCCCC3)NC2=O)cc1 (centres undefined)	20µM*	-6%	11µM*	-5%	u
COCCNC(=O)CCn1c(=O)[nH]c2cc(OC)c(OC)cc2c1=O	x	-4%	x	-2%	11%
Cc1cc(Cl)ccc1NC(=S)NC1CCCC1	2.2µM*	u	14µM*	20%	u
CC1=C(C(=O)c2ccccc2)C(c2cn(-c3ccccc3)nc2-c2ccc(Cl)cc2)NC(=S)N1 (centres undefined)	5.6µM*	-10%	3.5µM*	-2%	u
CCCCN1C(=S)NC[C@@H]1Cc1ccccc1	1.8µM*	u	7.9µM*	3%	u
CCCOc1ccc(CCC(=O)O)cc1	16%	-3%	5%	-6%	19%
COc1ccccc1N1CCN(C(=O)c2cc3c(=O)oc4ccccc4c3s2)CC1	x	-6%	x	-1%	-15%
CCCCCCCCCCCCCCCCOC[C@H](COP(=O)([O-])OCC[N+](C)(C)C)OC(=O)CCCCCCCC(=O)O	-27%	x	u	x	x
CCCN1C(=O)/C(=C/c2ccc3c(c2)OCO3)NC1=S	8.9µM*	-24%	u	-4%	u
CC1CC(C)(C)NC(=S)N1CC(=O)NCc1ccc(F)cc1 (centres undefined)	-13%	-12%[7.66 µM]	-18%	0%	-18%[7.66 µM]
COCCN1C(=S)N[C@@H](c2ccccc2)C(C(=O)OC)=C1C	-25%	x	-5%	x	x
CCc1nnc(NC(=O)CSc2ncc(-c3ccccc3)[nH]2)s1	6.3µM*	-10%	u	24%	9%
COc1cc(/C=N/n2c(C3CCCCC3)n[nH]c2=S)ccc1O	-66%	-1%	-22%	-2%	10%
N#Cc1cc(Oc2cccc3cccnc23)c(-n2nnc3ccccc32)cc1C#N	u	-5%	6.3µM*	-26%	u
Cc1cccc2sc(N(CCCN(C)C)C(=O)c3ccc(C(=O)c4ccccc4)cc3)nc12	u	u	u	4%	5µM*
COc1ccc(CC2S/C(=N/N=C/c3ccccc3O)NC2=O)cc1 (centres undefined)	5.6µM*	u	u	-1%	2.5µM*
